# Compounds without any hit were thinned out: in the full panel of roughly 79,000, 15% have a hit. Unmarked numbers belong to inactive results. Activity calls are given as the source filed them. Rule as the data show it: active = growth inhibition above about 70%; inactive = the rest.
# Assays:
# [1] = NCI Yeast Anticancer Drug Screen. Data for the rad50 strain (AID 155);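 also: 0% = growth of vehicle-only cultures of the same strain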; conditions: S. cerevisiae rad50 strain growth inhibition, hits give high values
# Summary of the method: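 Genetically altered yeast (DNA repair pathway); compound treatment; growth inhibition vs vehicle ctrl.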
# [2] = NCI Yeast Anticancer Drug Screen. Data for the mec2-1 strain (AID 157); conditions: S. cerevisiae mec2-1 strain, hits give high values
# Summary of the method: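 Readout is yeast growth inhibition, normalised to vehicle-treated controls, in the mec2-1 strain exposed to compound.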
# [3] = NCI Yeast Anticancer Drug Screen. Data for the sgs1 mgt1 strain (AID 161);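 also: 0% = growth of cultures given vehicle only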; conditions: S. cerevisiae sgs1 mgt1 strain, hits give high values
# Summary of the method: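 Yeast cells carrying a defined DNA-repair defect were exposed to test compounds. Growth inhibition was measured relative to vehicle-treated controls.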
# [4] = NCI Yeast Anticancer Drug Screen. Data for the cln2 rad14 strain (AID 165);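 also: 0% = growth equal to vehicle treated cultures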; conditions: S. cerevisiae cln2 rad14 strain, hits give high values
# Summary of the method: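 Relative to vehicle controls, growth inhibition of compound-treated cln2 rad14 yeast was recorded.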
# [5] = NCI Yeast Anticancer Drug Screen. Data for the bub3 strain (AID 167); conditions: S. cerevisiae bub3 mutant strain, hits give high values
# Summary of the method: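 Yeast carrying a defined mutation is treated with each compound, and growth is compared with that of vehicle-exposed cells to give inhibition.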
# [6] = NCI Yeast Anticancer Drug Screen. Data for the mlh1 rad18 strain (AID 175); conditions: S. cerevisiae mlh1 rad18 strain growth inhibition, hits give high values
# Summary of the method: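 Test agents were incubated with a yeast strain of defined genotype (DNA damage repair defect). Inhibition of growth was derived by comparison with vehicle-exposed cultures.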
# [7] = at 5.0 µM (retest, dose inferred, filed as 0.5)
# [8] = at 50.0 µM (retest, dose inferred, filed as 5.0)
Structure (SMILES),"growth inhibition [1, 7]","growth inhibition [1, 8]",growth inhibition ([1]; at 50.0 µM),"growth inhibition [2, 7]","growth inhibition [2, 8]",growth inhibition ([2]; at 50.0 µM),"growth inhibition [3, 7] [%]","growth inhibition [3, 8]",growth inhibition ([3]; at 50.0 µM),"growth inhibition [4, 7]","growth inhibition [4, 8]",growth inhibition ([4]; at 50.0 µM),"growth inhibition [5, 7]","growth inhibition [5, 8]",growth inhibition ([5]; at 50.0 µM),"growth inhibition [6, 7]","growth inhibition [6, 8]",growth inhibition ([6]; at 50.0 µM)
Oc1cccc(Oc2cccc(Oc3ccccc3)c2)c1,1%,99% (active),99.4% (active),1%,99% (active),99.3% (active),-6,99% (active),99.5% (active),-23%,99% (active),99% (active),30%,99% (active),99.4% (active),2%,99% (active),99.3% (active)
CCOC(=O)C1CN(CCCCCCN2CC(C(=O)OCC)C(=O)C2=O)C(=O)C1=O (configuration not stated),-11%,4%,22.1%,2%,1%,3.1%,-21,3%,28.5%,4%,0%,52.9%,0%,2%,0.05%,-2%,0%,30.4%
NC(=S)N1N=C2c3ccccc3CC[C@H]2[C@@H]1c1cccs1,-52%,20%,59.6%,-4%,40%,34.4%,-26,63%,80.6% (active),0%,42%,43.1%,-11%,70% (active),60.2%,-17%,68%,51.3%
COC1=C(C)C(=O)C2=C(C1=O)C1C3CC4=C(C(=O)C(OC)=C(C)C4=O)C(CNC(=O)C(C)=O)N3C(C#N)C(C2)N1C (configuration not stated),78% (active),98% (active),90.2% (active),53%,99% (active),92% (active),35,99% (active),91.7% (active),88% (active),96% (active),89.6% (active),22%,98% (active),90.2% (active),51%,99% (active),88.3% (active)
COC1OC(CI)C(OC(c2ccccc2)(c2ccccc2)c2ccccc2)C(OC(c2ccccc2)(c2ccccc2)c2ccccc2)C1OC(c1ccccc1)(c1ccccc1)c1ccccc1 (configuration not stated),-14%,-6%,96.4% (active),-17%,-22%,98.5% (active),-8,-18%,94.5% (active),-10%,14%,97.8% (active),1%,-13%,97% (active),-17%,11%,95.9% (active)
COC(=O)C(=O)C(C(=O)c1ccc(F)cc1)c1nc2n(c1O)C(=N)N=N2 (configuration not stated),1%,52%,39.6%,-17%,46%,77.6% (active),19,76% (active),23.9%,14%,57%,59.9%,14%,67%,35.2%,24%,79% (active),34.8%
CCCCCCc1ccc(O)c(Cl)c1,0%,28%,98.8% (active),0%,15%,94% (active),-1,15%,77.3% (active),-4%,-3%,44.1%,-5%,-8%,57.4%,0%,19%,89.6% (active)
O=C1NC(=O)C(c2ccccc2)(c2ccccc2)C2CC3c4[nH]c5ccccc5c4CCN3CC12 (configuration not stated),5%,61%,64.5%,6%,63%,59.1%,5,65%,56%,6%,66%,46.6%,6%,51%,37.5%,1%,60%,73.8% (active)
CC(=O)c1cccc(NC2C(N)C(NC(=O)N(C)C)(C(C)O)C(C)(O)C2(O)COC(=O)c2c(C)cccc2O)c1 (configuration not stated),42%,96% (active),93% (active),17%,98% (active),94.5% (active),44,97% (active),94.6% (active),21%,96% (active),92% (active),36%,98% (active),93.8% (active),47%,97% (active),93.2% (active)
C=CS(=O)(=O)c1ccc(C)cc1,0%,49%,84% (active),6%,70% (active),78.7% (active),7,55%,81.4% (active),5%,31%,37.2%,4%,61%,75.8% (active),6%,87% (active),88.5% (active)
CCCCCCCCNC(=O)C(Cl)Cl,3%,17%,-6.1%,-27%,11%,2.6%,0,10%,40%,12%,-11%,-10.6%,37%,84% (active),70.4% (active),4%,17%,-3.2%
O=C(C[n+]1ccccc1)c1ccc2ccc3ccc(Cl)cc3c2c1,4%,67%,59.1%,0%,26%,32%,3,56%,35.5%,2%,39%,-90.4%,-2%,46%,2.15%,29%,82% (active),72.5% (active)
Cc1ccc(O)c(C(c2ccc([N+](=O)[O-])cc2)c2cc(C)ccc2O)c1,68%,95% (active),91.2% (active),90% (active),98% (active),92.9% (active),51,57%,39%,73% (active),53%,89.7% (active),93% (active),52%,90.9% (active),84% (active),96% (active),91.3% (active)
Nc1ccccc1N=Cc1ccccc1O,-12%,54%,66.2%,-4%,76% (active),41.2%,-8,91% (active),0.4%,-18%,55%,22.8%,-12%,63%,5.85%,3%,80% (active),69.3%
COc1cc(O)c2c(c1)C(O)C(O)CC1OC1C(=O)/C=C/CC(C)OC2=O (configuration not stated),80% (active),98% (active),91.5% (active),59%,99% (active),93.3% (active),64,99% (active),93.1% (active),61%,99% (active),92.2% (active),79% (active),99% (active),92% (active),81% (active),98% (active),92% (active)
O=C1OCCN1/N=C/c1ccc([N+](=O)[O-])o1,14%,54%,81.2% (active),7%,30%,54.1%,9,62%,87.7% (active),-2%,27%,50.1%,7%,39%,40.8%,30%,72% (active),88.5% (active)
CC(Br)C(=O)c1ccc(OCc2ccccc2)cc1 (configuration not stated),15%,84% (active),90.7% (active),14%,99% (active),94.2% (active),8,75% (active),89.9% (active),22%,78% (active),92.3% (active),6%,99% (active),90% (active),13%,94% (active),77.9% (active)
O=[N+]([O-])c1ccc(S)c(Cl)c1,16%,95% (active),95.5% (active),20%,95% (active),87.7% (active),28,95% (active),90.3% (active),0%,55%,52.6%,14%,95% (active),87.2% (active),45%,95% (active),93.5% (active)
CCCCCOC(=O)C1C(=O)CC(c2ccccc2)C1c1ccccc1 (configuration not stated),1%,79% (active),92.2% (active),-1%,63%,16.6%,-4,67%,56.1%,0%,76% (active),63.9%,-5%,72% (active),45.5%,0%,85% (active),68.6%
